Assay outcomes from PubChem.
Only some compounds are listed: those with a hit (about 0.47% of all), similar ones and a draw of the others.
AID inh – inhibitors of human activation induced cytidine deaminase | Q9GZX7 | AID deamination FRET fluorescence, UDG-coupled, 4 h | Potency, µM (highest dose often 115 µM), hits mostly inhibitors | 91,000 tested, 0.32% active | AID 1347428; note: nearly all actives have a fitted effect of over 25% in size
Target sequence (Q9GZX7 whole entry, looked up): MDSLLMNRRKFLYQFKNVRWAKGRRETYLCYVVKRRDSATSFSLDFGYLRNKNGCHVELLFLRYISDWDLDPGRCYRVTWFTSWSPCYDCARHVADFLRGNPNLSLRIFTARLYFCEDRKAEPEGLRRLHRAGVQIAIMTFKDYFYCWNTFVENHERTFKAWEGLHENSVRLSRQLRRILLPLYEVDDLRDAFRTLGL
UDG counter – UDG inhibition counter-screen; FRET deamination/UDG coupled assay, UDG read, 4 h; Potency, µM (titrated, usually from 115 µM), for inactives: top-dose activity change, negative = inhibition, most hits filed as inhibitors; 91,000 tested, 0.14% active; note: nearly all actives have a fitted effect of over 65% in size
Numbers without * were called inactive; i = inactive; ? = inconclusive; ! = repeats disagree; [ ] = another dose, or the depositor's remark. Calls come from the whole dose curve; as a rule, active = well fitted curve in the direction sought with a large enough effect; inconclusive = small, poorly fitted or top-dose-only effect, or another doubt; inactive = no such curve, though single readings can be large; an effect the other way counts as inactive or inconclusive. % is set by controls: 0 for no effect and ±100 for the full control effect; potency is the fitted concentration of half-maximal effect.

SMILES | AID inh | UDG counter
Cc1ccc(NC(=O)/C(C#N)=C\c2ccccc2OC(F)F)cc1 | i | -9%
CCOC(=O)c1ccc(NC(=O)COC(=O)c2cn(CC)c3nc(C)ccc3c2=O)cc1 | i | 0%
COC(=O)CC1=C(C(=O)OC)C(c2ccc(OC)cc2)C(C#N)=C(N)O1 (stereo unspecified) | i | 4%
O=C(NCCc1ccccc1Cl)c1sc2ncccc2c1-n1cccc1 | 35µM* | -1%
CCOC(=O)C1=C(CN2CCN(C(=O)OC(C)(C)C)CC2)NC(=O)NC1c1cccc(OC)c1 (stereo unspecified) | i | 11%
Cc1ccc(-n2c(SCC(N)=O)nc3c(c2=O)C2(CCCC2)Cc2ccccc2-3)cc1 | i | 79µM*
COc1ccc(CNC(=O)CCC(=O)N2CC3CCCN3c3ccccc32)c(OC)c1 (stereo unspecified) | i | -5%
Cc1ccc(C)c(C(=O)CSc2nc(-c3ccccc3)nc3c2CCCC3)c1 | i | 0%
CCn1c(-c2ccc(O)c(OC)c2)nc2c1c(=O)[nH]c(=O)n2Cc1ccccc1 | i | 1%
Cc1cccc(Cn2c(-c3ccccc3)nc3ccccc32)c1 | ? | -19%[57.5 µM]
COc1ccc(S(=O)(=O)N2CCn3cccc3C2c2cccs2)cc1C (stereo unspecified) | i | 11%
Cc1nc2nc(NC(=O)c3ccc(C(C)(C)C)cc3)[nH]n2c(=O)c1Cc1ccccc1 | ? | 0%
Cc1nc2c(C(=O)NCc3ccccc3)c[nH]n2c(=O)c1Cc1ccccc1Cl | 89µM* | -4%
CCOc1ccccc1N1CC(c2nc3ccccc3n2CCCCOc2ccccc2)CC1=O (stereo unspecified) | i | -15%
Cc1ccc(/C=N/Nc2ccc(Cl)c(Cl)c2)cc1 | i | -3%
NNCCc1ccccc1 | 45µM* | 32µM*
Cc1ccc(-c2nc(C#N)c(N3CCOCC3)o2)cc1 | i | 1%
CCn1cc(C(=O)OCC(=O)Nc2cccc(C(C)=O)c2)c(=O)c2ccc(C)nc21 | 45µM* | -34%
Cc1ccn2cc(CNC(=O)Cc3cn(C)c4ccccc34)nc2c1 | i | -3%
CCN(Cc1ccco1)C(=O)c1cc2ccc(OC)cc2[nH]1 | i | -2%
Cc1cccc(N(CC(=O)N(C)Cc2ccccc2)S(=O)(=O)c2ccccc2)c1C | 35µM* | -10%
Cc1ccc(Cl)cc1N1CCN(C(=O)c2cc3ccc4cccnc4c3[nH]2)CC1 | 22µM* | -12%
COC(=O)C1CCN(S(=O)(=O)c2cc3c4c(c2)CC(=O)N4CCC3)CC1 | i | 0%
Cc1ccc(CCNC(=O)c2sc3ncccc3c2-n2cccc2)cc1 | i | -7%
O=C(c1cc(F)cc(F)c1)N(Cc1ccco1)C1CC1 | i | -4%
SMILES | AID inh | UDG counter
Cc1ccccc1-c1noc(CSc2nnc(Cc3ccccc3)n2-c2ccc(F)cc2)n1 | 20µM* | ?
CSCCC(=O)N1CCN(c2oc(-c3ccco3)nc2C#N)CC1 | i | 0%
CCc1cccc(NC(=O)c2c(C)oc3ncnc(N4CCCCC4)c23)c1 | i | 89µM*
CC1CCN(S(=O)(=O)c2cc3c4c(c2)CC(=O)N4CCC3)CC1 | i | -25%
Cc1cccc(-n2nnnc2C2(N3CCCC3)CCCC2)c1 | i | 0%
CCc1nn(C(C)C(=O)N2CCN(c3cccc(C(F)(F)F)c3)CC2)c(=O)c2cc3occc3n12 (stereo unspecified) | 32µM* | -15%
CCOC(=O)c1cccc(NC(=O)c2oc3c(c2C)-c2[nH]ncc2CC3)c1 | ? | -20%[57.5 µM]
Cc1ccc(Cl)cc1N(C)C(=O)c1cnc(N2CCOCC2)c2ccccc12 | i | 51%
COc1ccccc1-n1c(SCC(N)=O)nc2c(c1=O)C1(CCCCC1)Cc1ccccc1-2 | i | -11%
CC(C)[C@H](Nc1ncnc2sc3c(c12)CCCC3)C(=O)O | i | 2%
Nc1ccccc1C(=O)NCCc1ccccc1 | i | -1%
Cc1ccc2c(c1)C(O)(c1c[nH]c3ccccc13)C(=O)N2 (stereo unspecified) | i | -4%
CCN(CC)S(=O)(=O)c1cc(-c2nnc(Nc3ccc(OC)c(C(N)=O)c3)c3ccccc23)ccc1C | 35µM* | ?
O=C(NC(NC(=O)c1ccccc1)C(Cl)Cl)c1ccccc1 | i | 6%
COc1ccc(C2(c3ccc(F)cc3)CCCCC2)cc1 | i | -4%
O=C1Cc2cc(S(=O)(=O)N3CCCCC3)cc3c2N1CCC3 | ? | 89µM*
O=C1CC(c2nc3ccccc3n2CCCCOc2ccccc2)CN1c1ccccc1Cl (stereo unspecified) | ? | 89µM*
Cn1c(CN2CCOCC2)nnc1SCc1ccc(Br)cc1 | i | 1%
Cc1cc2ccccc2n1CC(=O)NC1CCN(C(C)(C)C)CC1 | i | 5%
CC(CNC(=O)c1sc2ncccc2c1-n1cccc1)c1ccccc1 (stereo unspecified) | 79µM* | -17%
O=C(c1cc(F)c(F)c(F)c1F)N(C1CCCCC1)C1CCCCC1 | i | 5%
CCCCN(CCCC)CCNC(=O)c1cn(CC)c2ccc(S(=O)(=O)N3CCc4ccccc4C3)cc2c1=O | 28µM* | ?
O=C(Nc1cccc2cccnc12)C(c1ccccc1)c1ccccc1 | i | 89µM*
CC(NC(=O)Cn1c(=O)c2c(ncn2C)n(C)c1=O)c1ccc(Cl)c(Cl)c1 (stereo unspecified) | i | 6%
CCOC(=O)/C=C/SC(S/C=C/C(=O)OCC)=C(C#N)C(N)=O | i | -7%
SMILES | AID inh | UDG counter
Cc1ccc(-c2cc(C(=O)Oc3cccc(Br)c3)no2)cc1 | i | 2%
COc1cc(OC)c(NC(c2nnc(-c3ccccc3)o2)c2ccc(F)cc2Cl)cc1Cl (stereo unspecified) | i | -8%
CCc1cccc(NC(=O)C2CCN(S(=O)(=O)c3cccc(-c4noc(C)n4)c3)CC2)c1 | i | 79µM*
CNc1oc(-c2ccc(Cl)cc2)nc1S(=O)(=O)c1ccc2c(c1)OCCO2 | i | 2%
COc1ccc(C(=O)Nc2nc3nc(C)c(Cl)c(=O)n3[nH]2)cc1 | i | -5%
Cc1ccc(Cl)cc1N1CCN(C(=O)c2cnc(N3CCOCC3)c3ccccc23)CC1 | 22µM* | ?
O=C(/C=C/c1ccc(-c2ccccc2Cl)o1)c1ccc(F)cc1 | i | -9%
CCCN(CC(F)(F)F)C(=O)CNC(=O)Cc1ccccc1 | i | 1%
CC(C)(C)c1ccc(S(=O)(=O)N2CCC(c3ccncc3)CC2)cc1 | ? | -8%
CC1CCCCN1S(=O)(=O)c1cc2c3c(c1)CC(=O)N3CCC2 (stereo unspecified) | ? | 89µM*
NNc1nncc2ccccc12 | 45µM* | 35µM*
CCc1ccc(CNC(=O)C(=O)c2c(C)[nH]c3ccccc23)cc1 | i | 3%
CCc1ccc(Nc2nc3ccccc3nc2NS(=O)(=O)c2ccccc2)cc1 | 28µM*! | 3%
O=C(CCNc1nc(Cl)nc2nc[nH]c12)NC1CC1 | i | -11%
Oc1ccc(-c2nc(-c3cc4ccccc4o3)cs2)cc1 | i | -2%
COc1ccc(OC)c(C2CC(=O)Nc3c(-c4ccccc4)nsc32)c1 (stereo unspecified) | i | 2%
CNc1oc(-c2ccccc2F)nc1S(=O)(=O)c1ccc2c(c1)OCCO2 | i | 79µM*
